# Shown are actives, neighbours in structure and some others; about 2.7% of the full set was active somewhere.
# TrxR1 inh = rat TrxR1 inhibition | recombinant rTrxR1, NADPH fluorescence consumption, selenite substrate | Potency, µM (series often up to 114 µM), without a hit: top-dose activity change, negative = inhibition, usual class: inhibitors | 390,000 compounds, 1% hits | AID 588453; further: potency means the concentration at half of the fitted maximal effect; on the % scale 0 is the no-effect control and ±100 the full control effect; nearly all actives have a fitted effect of over 65% in size
# Target sequence (O89049 whole entry, looked up): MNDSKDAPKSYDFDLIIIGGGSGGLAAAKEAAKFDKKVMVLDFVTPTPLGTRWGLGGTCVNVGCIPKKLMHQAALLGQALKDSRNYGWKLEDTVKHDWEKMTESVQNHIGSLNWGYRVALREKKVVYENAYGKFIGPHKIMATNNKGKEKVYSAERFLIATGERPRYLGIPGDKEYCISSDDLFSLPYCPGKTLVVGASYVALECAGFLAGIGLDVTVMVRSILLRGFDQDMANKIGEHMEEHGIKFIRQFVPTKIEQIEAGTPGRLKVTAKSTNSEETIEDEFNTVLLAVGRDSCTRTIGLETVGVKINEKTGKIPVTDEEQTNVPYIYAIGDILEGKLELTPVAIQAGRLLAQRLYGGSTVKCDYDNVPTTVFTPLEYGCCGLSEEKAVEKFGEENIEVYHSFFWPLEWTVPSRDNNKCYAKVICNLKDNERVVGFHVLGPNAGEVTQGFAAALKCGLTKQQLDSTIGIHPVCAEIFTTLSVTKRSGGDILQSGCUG
#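 Rat TrxR1 (90 nM in the dispensed reagent) was pre-reduced with 400 uM NADPH for 5 min at room temperature, then incubated with compound for 15 min. After 400 uM selenite was added, NADPH fluorescence (Ex 340/Em 450 nm) was followed for 8 min.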
# GLP-1R agonist = GLP-1 receptor (human) agonism | P43220 | HEK293 GLP-1R CRE-luciferase, luminescence, 4-6 h; cells express a hypersensitive GLP-1R form | Potency, µM (series often up to 45.6 µM), for inactives: top-dose activation, usual class: activators | 380,000 compounds, 0.007% hits | AID 624172; further: potency means the concentration at half of the fitted maximal effect; % of control where 0% means no effect
# GLP1R cytotox = cytotoxicity in counter-screen for GLP-1R inverse agonists. HEK293 cAMP-luciferase reporter cells, luminescence, 24 h. 410,000 compounds, 0.13% hits. Potency, µM (series often up to 38.3 µM), inactives show at the highest dose activity change, negative = inhibition, usual class: inhibitors. AID 624418;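 further: loss of luciferase light is scored as toxicity; potency means the concentration at half of the fitted maximal effect; on the % scale 0 is the no-effect control and ±100 the full control effect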
#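 Here, cytotoxicity is scored as loss of luminescence. The MLSMR collection was tested on cells seeded in medium containing 10% Nu serum, with a 24 hr compound exposure preceded by 12 hours of culture.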
# GLP-1R inv ag = GLP-1 receptor (human) inverse agonism; AID 624417; P43220; Potency, µM (doses to about 38.3 µM), for inactives: at the top dose activity change, negative = inhibition, actives largely listed as inhibitors; HEK293 GLP-1R CRE-luciferase, luminescence, 24 h; GLP-1R form is constitutively active; 410,000 compounds, 1.6% hits; further: potency means the concentration at half of the fitted maximal effect; on the % scale 0 is the no-effect control and ±100 the full control effect; nearly all actives have a fitted effect of over 55% in size
#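 HEK293 cells stably co-expressing constitutively active GLP-1R and a cAMP-responsive luciferase reporter were seeded in DMEM with 10% Nu serum, given compounds after 12 h, and incubated 24 h at 37 deg C. Luminescence was then read.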
# TrxR1 substrate = is turned over as a substrate by rat TrxR1. Potency, µM (titrated, usually from 114 µM), for the others: top-dose activity change, negative = substrate turnover. purified TrxR1 substrate turnover, NADPH consumption readout. O89049. AID 588456. 390,000 compounds, 0.01% hits; further: potency means the concentration at half of the fitted maximal effect; on the % scale 0 is the no-effect control and ±100 the full control effect; nearly all actives have a fitted effect of over 50% in size
#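 Rat TrxR1, dispensed at 90 nM, was prereduced with 400 uM NADPH (final) for 5 min at ~22 deg C, then incubated with compound 15 min before 400 uM selenite. A first-read NADPH fluorescence drop versus no-compound background flagged substrates.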
# IDH1 R132H inh = blocks human mutant IDH1 R132H enzyme; 390,000 compounds, 0.093% hits; IDH1-R132H enzyme, NADPH consumption, diaphorase/resazurin fluorescence; Potency, µM (series often up to 76.6 µM), for the others: at the top dose activity change, negative = inhibition, usual class: inhibitors; AID 602179; further: potency means the concentration at half of the fitted maximal effect; on the % scale 0 is the no-effect control and ±100 the full control effect; nearly all actives have a fitted effect of over 65% in size
#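 IDH1-R132H (0.5 ug/mL dispensed) in pH 7.5 Tris buffer was preincubated 30 min with compound, then given a substrate mix of 0.016 mM NADPH and 2 mM alpha-KG for 80 min at room temperature; remaining NADPH was read by diaphorase/resazurin fluorescence.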
# IDH1 autofl = counter-screen for mutant IDH1 inhibitors: fluorescence interference; shares compounds with IDH1 R132H inh; Resorufin detection reagent fluorescence interference, cell-free; inhibition of signal, % at 51.2 µM; 750 tested, under 10 active; AID 623980;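 further: 0% = wells with normal resorufin and full inhibition = wells lacking resorufin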
# WT IDH1 inh = inhibits human wild-type IDH1, mutant selectivity check; 750 compounds, 9% hits; shares compounds with IDH1 R132H inh; WT IDH1 enzyme, NADPH diaphorase/resazurin fluorescence; Potency, µM (series often up to 115 µM), without a hit: at the highest dose activity change, negative = inhibition, actives largely listed as inhibitors; AID 623995;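 further: potency means the concentration at half of the fitted maximal effect; 0% = full WT IDH1 enzyme control and full inhibition = no enzyme wells; nearly all actives have a fitted effect of over 55% in size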
# mIDH1 confirm = mutant IDH1 (human) inhibition, confirmed; shares compounds with IDH1 R132H inh; IDH1 R132H enzyme, NADPH diaphorase/resazurin fluorescence; Potency, µM (top dose mostly 76.6 µM), without a hit: top-dose activity change, negative = inhibition, most hits filed as inhibitors; 750 compounds, 83% hits; further: potency means the concentration at half of the fitted maximal effect; nearly all actives have a fitted effect of over 50% in size
# Numbers without * were called inactive; ? = inconclusive; . = no result shown; [ ] = dose if it differs, or a comment. The call rests on the fitted dose curve; in most records, active means well fitted curve in the direction sought with a large enough effect; inconclusive means small, poorly fitted or top-dose-only effect, or another doubt; inactive means no such curve, though single readings can be large; an effect the other way counts as inactive or inconclusive.
SMILES,TrxR1 inh,GLP-1R agonist,GLP1R cytotox,GLP-1R inv ag,TrxR1 substrate,IDH1 R132H inh,IDH1 autofl,WT IDH1 inh,mIDH1 confirm
Cc1oc2ccc(O)c(CN3CCCC3)c2c1C(=O)Nc1ccc(C(C)C)cc1,11.6%,.,-28.6%,?,0.2%,9.4%,.,.,.
CC(C)(C)c1ccc(-c2nc(SCCCOc3ccccc3)n3[nH]c(=O)cc3n2)cc1,-9.6%[57.1 µM],.,-3.0%,0.8%,-2.4%[57.1 µM],.,.,.,.
Cc1ccccc1CS(=O)(=O)c1ccc(C(=O)N2CCC(C)CC2)cc1[N+](=O)[O-],9.7%[57.1 µM],1.3%,12.5%,-10.9%,7.1%,2.6%,.,.,.
CCC(=O)N(CCC(Cc1ccccc1)c1ccc2c(c1)OCO2)Cc1ccccc1F (stereo unspecified),-18.9%,-3.5%,-24.0%,?,-0.6%,?,-4.9,8.4%,14.1µM*
CCOC(=O)c1oc2cc(OC(C)=O)ccc2c(=O)c1-c1ccc(OC)c(OC)c1,-5.3%,5.9%,-0.4%,20.7%,-6.0%,29.3µM*,-3.1,4.7%,25.1µM*
CC(/C=C1\SC(=S)N(c2ccc(C(=O)O)cc2)C1=O)=C\c1ccccc1,9.4%,-6.8%,0.4%,-0.5%,-0.9%,23.3µM*,-4.0,44.7µM*,50.1µM*
CCN(CC)c1ccc(-c2nn3c(-c4n[nH]c5c4CCC5)nnc3s2)cc1,-0.7%[57.1 µM],6.7%,-5.1%,?,36.5%[57.1 µM],?,2.3,-2.4%,39.8µM*
COc1cccc(CNC(=O)CN2C(=O)N(c3c(C)cccc3C)S(=O)(=O)c3ccccc32)c1OC,17.8%[57.1 µM],-4.4%,-11.2%,-23.5%,-1.5%[57.1 µM],9.0%,.,.,.
CCc1cccc(C)c1NC(=O)C1CCN(S(=O)(=O)c2c(C)noc2/C=C/c2c(C)cc(C)cc2C)CC1,7.7%[57.1 µM],.,2.4%,17.4%,-4.4%[57.1 µM],0.9%,.,.,.
O=S(=O)(c1ccc2ncsc2c1)N1CCN(c2nc(-c3cccs3)nc3ccccc23)CC1,33.0%,.,.,.,12.7%,.,.,.,.
CC1CCCCN1C(=O)c1ccc(C(=O)Nc2ccc(F)cc2)cc1 (stereo unspecified),12.0%,-6.2%,4.2%,-9.5%,1.8%,3.0%,.,.,.
COc1ccc(NC(=O)c2cnn(-c3ccc(F)cc3F)c2C2CCN(C(=O)OC(C)(C)C)CC2)cc1Cl,27.0%,.,-10.1%,?,2.9%,-3.7%,.,.,.
CC(C)(C)OC(=O)N1CCC(c2cc(=O)n3[nH]cc(C(=O)Nc4ccc(F)c(Cl)c4)c3n2)CC1,0.1%,7.8%,8.7%,28.6%,3.1%,?,-7.7,?,10µM*
C=CS(=O)(=O)c1c2cc(OC)ccc2nc2ccc(OC)cc12,1.26µM*,-11.4%,372.2%,?,12.8%[57.1 µM],?,2.1,28.2µM*,10µM*
Cc1cccc(-c2c3c(=O)n(C)c(=O)n(C)c3cn2-c2cc(N)c(Cl)cc2Cl)c1,15.2%,.,-7.0%,?,12.9%,35.5µM*,-1.7,-21.1%,?
CCC(C)(C)NC(=O)C(c1ccccc1)N(Cc1cccs1)C(=O)Cn1nnc2ccccc21 (stereo unspecified),23.1%,-0.1%,-16.6%,?,5.1%,?,5.2,4.3%,15.8µM*
O=C(Nn1c(C2CCCCC2)nc2ccccc2c1=O)c1ccc([N+](=O)[O-])cc1,-8.7%[57.1 µM],1.0%,6.4%,10.4%,-1.5%[57.1 µM],?,6.4,1.1%,-29.9%
Cc1ccc(NC(=O)CSC2=C(C#N)C(c3ccco3)C3=C(CC(C)(C)CC3=O)N2)cc1 (stereo unspecified),4.7%[57.1 µM],-6.9%,2.9%,?,1.8%[57.1 µM],52.1µM*,3.3,-6.0%,28.2µM*
